Measured values published in PubChem BioAssay AID624162 (National Center for Advancing Translational Sciences (NCATS), 2012).
The other results are listed elsewhere or left out. Records with an inconclusive call do not appear. The source made the active and inactive calls. Calls follow the shape of the dose curve; as a rule, active = well fitted inhibition curve with a large enough effect; inconclusive = small, poorly fitted or top-dose-only effect; inactive = no such curve, though single readings can be large or run the other way.

biological target: Histone-lysine N-methyltransferase 2A (Homo sapiens) (UniProt Q03164); test: qHTS Fluorescence Polarization (FP) Assay for Inhibitors of MLL CXXC domain - DNA interaction: HTRF Assay; conditions: MLL CXXC-DNA binding, biochemical; series mostly up to 172 µM; activity change, negative = inhibition: at the top concentration; also: nearly all actives have a fitted effect of over 80% in size
Sequence (Q03164 whole entry, looked up, the tested form may be a part): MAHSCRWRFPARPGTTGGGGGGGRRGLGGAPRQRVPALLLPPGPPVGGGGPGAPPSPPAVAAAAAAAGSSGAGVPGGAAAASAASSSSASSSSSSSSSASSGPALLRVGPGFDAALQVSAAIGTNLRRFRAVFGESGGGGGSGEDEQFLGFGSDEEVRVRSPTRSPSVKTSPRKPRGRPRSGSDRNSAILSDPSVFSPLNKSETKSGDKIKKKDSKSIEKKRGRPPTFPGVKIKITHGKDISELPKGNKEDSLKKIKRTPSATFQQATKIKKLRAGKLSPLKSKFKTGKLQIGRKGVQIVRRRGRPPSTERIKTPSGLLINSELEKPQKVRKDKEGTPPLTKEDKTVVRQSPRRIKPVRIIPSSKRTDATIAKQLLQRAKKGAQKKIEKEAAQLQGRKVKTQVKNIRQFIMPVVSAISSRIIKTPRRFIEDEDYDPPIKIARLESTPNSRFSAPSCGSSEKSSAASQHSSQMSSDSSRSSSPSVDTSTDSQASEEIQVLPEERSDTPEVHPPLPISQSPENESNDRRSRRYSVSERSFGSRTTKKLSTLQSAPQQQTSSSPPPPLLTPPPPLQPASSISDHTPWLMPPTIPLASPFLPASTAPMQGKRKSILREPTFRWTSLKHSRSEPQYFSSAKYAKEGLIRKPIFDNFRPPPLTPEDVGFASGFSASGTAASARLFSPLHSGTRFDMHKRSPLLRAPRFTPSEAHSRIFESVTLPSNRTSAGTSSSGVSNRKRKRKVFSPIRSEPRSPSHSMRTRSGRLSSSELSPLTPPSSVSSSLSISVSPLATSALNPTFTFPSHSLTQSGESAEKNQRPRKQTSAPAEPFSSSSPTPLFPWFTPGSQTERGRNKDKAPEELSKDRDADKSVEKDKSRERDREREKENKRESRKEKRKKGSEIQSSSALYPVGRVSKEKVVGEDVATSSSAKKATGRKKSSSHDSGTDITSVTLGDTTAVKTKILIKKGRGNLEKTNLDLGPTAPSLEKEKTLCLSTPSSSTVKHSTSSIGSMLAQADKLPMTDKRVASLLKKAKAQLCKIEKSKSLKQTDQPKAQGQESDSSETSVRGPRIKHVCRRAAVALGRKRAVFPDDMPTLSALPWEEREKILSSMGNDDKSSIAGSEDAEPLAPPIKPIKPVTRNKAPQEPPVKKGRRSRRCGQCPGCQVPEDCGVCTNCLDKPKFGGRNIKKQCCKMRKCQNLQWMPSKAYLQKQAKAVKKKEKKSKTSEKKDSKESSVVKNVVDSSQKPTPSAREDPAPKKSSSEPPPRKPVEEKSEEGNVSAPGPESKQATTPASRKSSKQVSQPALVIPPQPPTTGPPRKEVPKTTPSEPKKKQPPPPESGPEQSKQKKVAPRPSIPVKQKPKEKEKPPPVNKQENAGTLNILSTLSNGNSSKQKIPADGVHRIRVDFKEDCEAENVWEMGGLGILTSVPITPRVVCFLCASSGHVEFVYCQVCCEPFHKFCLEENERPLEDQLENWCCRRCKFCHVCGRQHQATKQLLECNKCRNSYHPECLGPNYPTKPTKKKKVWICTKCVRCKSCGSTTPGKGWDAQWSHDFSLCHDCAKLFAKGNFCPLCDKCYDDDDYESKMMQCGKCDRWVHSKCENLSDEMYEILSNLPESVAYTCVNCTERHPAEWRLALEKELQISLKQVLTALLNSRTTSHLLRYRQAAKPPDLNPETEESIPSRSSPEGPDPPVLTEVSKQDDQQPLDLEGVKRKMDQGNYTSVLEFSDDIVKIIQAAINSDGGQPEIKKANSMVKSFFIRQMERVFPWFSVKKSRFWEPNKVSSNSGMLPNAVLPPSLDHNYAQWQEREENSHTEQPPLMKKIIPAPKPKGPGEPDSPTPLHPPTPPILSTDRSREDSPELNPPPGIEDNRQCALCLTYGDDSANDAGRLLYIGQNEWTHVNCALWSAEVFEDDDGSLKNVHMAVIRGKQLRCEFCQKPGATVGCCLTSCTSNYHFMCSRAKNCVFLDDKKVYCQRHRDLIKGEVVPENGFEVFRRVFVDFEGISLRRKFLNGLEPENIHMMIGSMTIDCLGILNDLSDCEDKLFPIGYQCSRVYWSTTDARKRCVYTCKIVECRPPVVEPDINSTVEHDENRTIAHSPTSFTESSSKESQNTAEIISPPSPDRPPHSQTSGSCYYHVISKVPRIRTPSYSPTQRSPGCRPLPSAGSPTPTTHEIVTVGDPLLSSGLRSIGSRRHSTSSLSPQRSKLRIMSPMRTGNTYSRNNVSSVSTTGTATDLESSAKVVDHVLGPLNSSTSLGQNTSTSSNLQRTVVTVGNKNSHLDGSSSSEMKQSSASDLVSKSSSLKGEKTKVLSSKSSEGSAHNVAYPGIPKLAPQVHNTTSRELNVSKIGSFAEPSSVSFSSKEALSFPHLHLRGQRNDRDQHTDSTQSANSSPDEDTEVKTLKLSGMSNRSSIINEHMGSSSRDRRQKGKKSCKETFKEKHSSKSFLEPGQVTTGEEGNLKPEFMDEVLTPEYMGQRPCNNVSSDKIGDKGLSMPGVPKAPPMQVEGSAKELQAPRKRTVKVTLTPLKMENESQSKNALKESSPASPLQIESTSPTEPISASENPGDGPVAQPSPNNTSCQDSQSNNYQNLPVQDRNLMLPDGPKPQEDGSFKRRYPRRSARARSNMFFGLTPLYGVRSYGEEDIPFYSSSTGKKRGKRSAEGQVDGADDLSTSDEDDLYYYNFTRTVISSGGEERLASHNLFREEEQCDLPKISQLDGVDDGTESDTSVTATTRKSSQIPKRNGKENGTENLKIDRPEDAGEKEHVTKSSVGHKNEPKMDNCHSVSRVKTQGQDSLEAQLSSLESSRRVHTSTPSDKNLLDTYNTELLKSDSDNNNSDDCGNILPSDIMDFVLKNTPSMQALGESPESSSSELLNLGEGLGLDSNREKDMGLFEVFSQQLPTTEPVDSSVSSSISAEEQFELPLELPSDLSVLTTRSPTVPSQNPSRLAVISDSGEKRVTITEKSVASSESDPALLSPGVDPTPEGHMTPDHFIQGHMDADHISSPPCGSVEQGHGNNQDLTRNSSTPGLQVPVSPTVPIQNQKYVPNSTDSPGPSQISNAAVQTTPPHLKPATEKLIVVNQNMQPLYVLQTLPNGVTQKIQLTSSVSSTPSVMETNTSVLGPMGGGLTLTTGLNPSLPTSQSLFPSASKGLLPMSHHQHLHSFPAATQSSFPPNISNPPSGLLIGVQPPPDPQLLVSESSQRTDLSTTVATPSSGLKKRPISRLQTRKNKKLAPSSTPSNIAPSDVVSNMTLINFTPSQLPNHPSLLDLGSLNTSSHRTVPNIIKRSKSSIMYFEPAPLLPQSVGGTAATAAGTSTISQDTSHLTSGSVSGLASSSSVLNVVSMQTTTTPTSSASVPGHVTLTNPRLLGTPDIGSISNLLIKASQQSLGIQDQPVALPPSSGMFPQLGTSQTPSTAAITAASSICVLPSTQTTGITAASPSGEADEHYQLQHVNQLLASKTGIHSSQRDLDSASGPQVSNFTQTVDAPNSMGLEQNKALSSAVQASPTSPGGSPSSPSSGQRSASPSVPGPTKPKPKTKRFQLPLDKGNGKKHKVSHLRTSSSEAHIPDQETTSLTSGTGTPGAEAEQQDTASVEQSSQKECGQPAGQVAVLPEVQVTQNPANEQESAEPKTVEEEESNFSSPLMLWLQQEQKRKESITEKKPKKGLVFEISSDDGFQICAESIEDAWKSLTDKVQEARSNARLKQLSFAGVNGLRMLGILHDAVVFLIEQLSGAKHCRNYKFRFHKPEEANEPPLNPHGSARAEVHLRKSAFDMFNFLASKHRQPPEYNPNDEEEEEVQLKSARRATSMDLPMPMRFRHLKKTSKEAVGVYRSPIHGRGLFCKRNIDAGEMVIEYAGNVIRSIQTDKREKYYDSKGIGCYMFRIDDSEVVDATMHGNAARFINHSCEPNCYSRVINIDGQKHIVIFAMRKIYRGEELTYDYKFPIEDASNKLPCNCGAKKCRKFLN
Text: The MLL (Mixed Lineage Luekemia) gene is involved in chromosomal translocation that results in either acute lymphoid leukemia (ALL) or acute myeloid leukemia (AML). Chromasomal translocation of MLL gene is responsible for the fusion of N-terminal MLL to more than 60 different partner genes in frame. Many of the MLL partner genes contain transcription activation domains or function as transcriptional activators. Despite the heterogeneity of fusion partners, the N-terminus of MLL fusion proteins always consists of the N-terminal menin binding motif and the CXXC domain. The MLL-CXXC domain specifically recognizes unmethylated CpG sequences of the HOX-A gene. Disruption of the MLL-CXXC and HOX-A gene interaction leads to down regulation of HOX-A gene expression and may potentially reverse leukemogenesis. We have miniaturized and optimized an in-vitro assay to screen for inhibitors of the MLL-CXXC domain and HOX-A DNA interaction, which could have utility in MLL fusion leukemias.
This is a hit validation assay that tests this hits identified in the primary screen in this secondary screen, using an HTRF a read-out.
NIH Molecular Libraries Probe Production Network [MLPCN]
NIH Chemical Genomics Center [NCGC]
PI Name: John Bushweller, University of Virgina
One microliter of 7microM GST-MLL-CXXC solution prepared in assay buffer (50 mM TRIS-HCl pH 7.5, 50 mM NaCl, 1 mM DTT, 0.05% BSA) was dispesed into a 1536 well plate. Compound solution and unlabeled HOX-A9 was tranferred into the assay plate using the Kalypsys 1536-pin tool and incubated at room temperature for 5 min. One microL of 50nM Biotinylated-HOX-A9 solution prepared in assay buffer was dispensed into the assay plate; centrifuge for 30 seconds at 1000 RPM; and incubated for 30 min at room temperature. Next, 3 microL/well detection reagent mixture of 2.8 nM Eu3+-Cryptate-anti-GST-AB and 100 nM Streptavidin linked XL665 (Cisbio, MA) was added. RT-FRET read was taken after 60min of room temp incubation using the PerkinElmer Envision plate reader equipped with Eu3+ HTRF optimized filter set; EX 337nm / EM […].
% is scaled to controls: 0 for no effect and ±100 for the full control effect.

Activity change, negative = inhibition, inactive:
COc1ccc(-c2onc3ccc(C(C)=O)cc23)cc1 6.05%
O=C1NN(c2ccccc2)C(=O)/C1=C/c1ccc(-c2cccc(C(=O)O)c2)o1 7.82%
COc1ccc(S(=O)(=O)/N=C2\C=C(NS(=O)(=O)c3ccccc3)C(=O)c3ccccc32)cc1 74.8%
COc1cc(/C=C2/C(=O)NN(c3ccc(F)cc3)C2=O)cc([N+](=O)[O-])c1O 84.9%
